Compound activity as filed in PubChem.
TWEAK-Fn14 inh – TWEAK-Fn14 signaling inhibition. TWEAK-stimulated Fn14 reporter cells, luciferase luminescence, 8 h. inhibition, % at 10 µM. 2% of 360,000 active. AID 1159606; in the data active means inhibition above about 50%
C8 TRAIL sens – sensitizes caspase-8 expressing cells to TRAIL | NB7+C8 cells + TRAIL, ATPlite viability luminescence | inhibition (viability loss, TRAIL sensitization), % at 10 µM | 1% of 360,000 active | AID 624354;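 active means compounds causing at least 50% loss of cell viability in the single-dose screen, relative to plate controls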
aSyn 5UTR inh – MLPCN primary screen, SNCA 5' untranslated region. 0.82% of 300,000 active. AID 1813. inhibition, % (tested at 7.5 µM). alpha-synuclein 5'UTR reporter, inhibitor activity; in the data active means inhibition above about 60%;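 further: H4 neuroglioblastoma cells stably carrying SNCA 5'UTR luciferase fusion; 0% = DMSO wells and 100% = positive control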
HIF-2a inh – HIF-2a inhibition. inhibition, % at 18.8 µM. 0.72% of 360,000 active. 786-0 RCC cells HIF-2a reporter, luciferase luminescence, overnight. AID 624352;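 active means inhibition of the luminescence signal of 40% or more relative to plate controls, in a single-dose primary screen at 18.75 µM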
TROY NFkB inh – TROY signaling inhibition; Q293 LMP1-TROYcd NF-kB luciferase reporter, 4 h; inhibition, % at 10 µM; 0.98% of 360,000 active; AID 1347056;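 active means compounds whose plate-normalised and pattern-corrected inhibition of the luciferase reporter signal at the single screening dose is 50% or more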
HSP90 inh – HSP90 refolding inhibition in rabbit reticulocyte lysate. luciferase refolding luminescence, 3 h. inhibition, % at 5.6 µM. 0.91% of 290,000 active. AID 1789;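 active means inhibition above the screen-wide mean plus 3 SD, computed separately per campaign, cut at about 16% in these data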;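 further: 0% = DMSO wells and 100% = 60 µM geldanamycin wells; inhibitors lower the luminescence because luciferase stays unfolded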
Numbers without * were called inactive; x = no result shown. Compounds with a hit are over-represented: about 3.9% of the library has one in this group of screens.

SMILES | TWEAK-Fn14 inh | C8 TRAIL sens | aSyn 5UTR inh | HIF-2a inh | TROY NFkB inh | HSP90 inh
Cc1nc(SCC(=O)c2ccc(F)c(F)c2)[nH]c(=O)c1Oc1ccc(Cl)cc1 | -19 | -4 | 8 | 21 | 53* | 1
N#CC(C(O)c1ccccc1)N1CCOCC1 (configuration not stated) | 9 | -18 | x | 9 | 4 | x
CN(C)S(=O)(=O)c1ccc(C(=O)Nc2nnc(SCC(=O)N3CCOCC3)s2)cc1 | 2 | 60* | x | -17 | -11 | x
CC(C)CN1C(=O)CN(S(C)(=O)=O)CC1(C)C(=O)NC(C)C (configuration not stated) | x | 4 | x | 11 | x | x
CCOC(=O)c1c(C)[nH]c(C)c1C(=O)COC(=O)Cc1n[nH]c(=O)c2ccccc12 | 2 | 0 | x | 0 | 16 | x
COc1ccc(CCN2CCC(Nc3nc4ccccc4n3Cc3ccc(F)cc3)CC2)cc1 | -9 | 30 | 103* | -14 | 0 | 8
COc1ccc2c(Cn3cnc4cc([N+](=O)[O-])ccc4c3=O)cc(=O)oc2c1 | -12 | 18 | 72* | 27 | -2 | 15
C/C(CC(=O)Nc1ccc(N(C)C)cc1)=N\NC(=O)c1ccccc1O | 24 | 7 | -11 | 2 | 56* | -5
CCCc1nc2ccccc2c(C(=O)OCC(=O)NC2CC2)c1CC | 12 | 17 | x | 15 | -1 | x
O=C(CCc1ccccc1)NC(c1cccs1)c1cc(Cl)c2cccnc2c1O (configuration not stated) | 9 | 30 | 88* | 4 | 8 | 2
COc1ccc(OCC(=O)O/N=C(\N)Cc2cccs2)cc1 | -33 | 0 | -52 | -102 | -28 | -2
NC(=O)C1CCN(C(=O)C2CCN(C(=O)Nc3ccccc3)CC2)CC1 | 15 | -3 | x | -6 | 8 | x
COc1ccc(OC)c(NC(=O)CC2SC(=Nc3ccc(F)cc3)N(CCC3=CCCCC3)C2=O)c1 (configuration not stated) | 3 | 22 | -25 | -15 | -3 | 6
C=CCn1c(O)c(N=NC(=S)Nc2ccc(OC)cc2)c2ccccc21 | -3 | 22 | 84* | 16 | -5 | 5
Nc1nc(CSC(=S)N2CCN(c3ccccc3)CC2)nc(Nc2ccc(F)cc2)n1 | 50* | 7 | -6 | 14 | 6 | 0
Cc1ccc(/C=C2\C(=O)ON=C2c2ccccc2)o1 | 6 | -8 | 3 | 6 | 16 | 3
CC(C)C(Cl)=NOC(=O)Nc1ccc(S(N)(=O)=O)cc1 | 56* | 4 | x | 23 | -17 | x
Cc1ccnc(SCC(=O)N2CCN(C(c3ccccc3)c3ccccc3)CC2)n1 | 7 | -8 | -10 | 14 | 7 | 16*
CC(C)c1ccc(CC(=O)N2CCC2(C)C(=O)Nc2ccccc2)cc1 (configuration not stated) | 12 | -20 | x | 9 | 0 | x
Cc1cn([C@H]2C[C@H](O)[C@@H](/C=C/C(=O)NCCC(c3ccccc3)c3ccccc3)O2)c(=O)[nH]c1=O | -13 | 8 | x | 9 | 11 | x
C/C(=N\NC(=O)c1c[nH]c2ccccc12)c1ccccn1 | 10 | 20 | 72* | -237 | -38 | 2
Cn1c(=O)[nH]c(=O)c2c1nc(N1CCCCC1)n2CCSc1nc2ccccc2o1 | -2 | 4 | -3 | 16 | 9 | -1
CCOC(=O)N(C)c1c(CC)nc2c(OCc3ccc(F)cc3)cccn12 | -2 | 8 | x | -2 | 2 | x
CCC(C)CNC(=O)c1[nH]c(C(F)(F)F)nc1-c1ccccc1 (configuration not stated) | 3 | 3 | x | -4 | 1 | x
COc1ccc(-c2nc(N/N=C(\C)c3ccc(O)cc3)c3ccccc3n2)cc1 | -9 | 59* | -92 | -186 | -31 | 3
SMILES | TWEAK-Fn14 inh | C8 TRAIL sens | aSyn 5UTR inh | HIF-2a inh | TROY NFkB inh | HSP90 inh
Cc1cn([C@H]2C[C@H](O)[C@@H](/C=C/C(=O)N3CCN(Cc4ccc(F)cc4)CC3)O2)c(=O)[nH]c1=O | 12 | -7 | x | 7 | 0 | x
Cc1ccc(S(=O)(=O)Cc2ccc(C(=O)N3CCN(c4cccc(C)c4C)CC3)o2)cc1 | 4 | 9 | 88* | 28 | 28 | 2
O=c1cc(-c2ccc(O)c(O)c2)oc2cc(O)cc(O)c12 | 64* | 3 | -207 | -64 | 37 | x
FC(F)Sc1ccc(NC(=S)N2CCN(c3ccccn3)CC2)cc1 | 56* | 7 | 10 | -11 | 12 | -2
Cc1ccc(NS(=O)(=O)c2cccc([N+](=O)[O-])c2)nc1 | 2 | 0 | 10 | 0 | -4 | 3
Cc1ccc(Nc2nc3nonc3[nH]c2=O)cc1Cl | 59* | 21 | -72 | -145 | 41 | 2
